PubChem BioAssay (NCATS)
Inconclusive results are not listed. Active and inactive are the calls of the source. Calls follow the shape of the dose curve; as a rule, active = well fitted curve in the direction sought with a large enough effect; inconclusive = small, poorly fitted or top-dose-only effect, or another doubt; inactive = no such curve, though single readings can be large; an effect the other way counts as inactive or inconclusive.

What was measured:
[1] = target: Glutathione peroxidase 1 (Homo sapiens) (UniProt P07203); assay: Primary qHTS Assay for Inhibitors of Recombinant Selenoprotein Glutathione Peroxidase 1 (GPX1) (AID 1845191); also: nearly all actives have a fitted effect of over 65% in size
Method in brief: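 GR-coupled readout: NADPH consumption tracked by fluorescence, ex 340/em 450 nm, at t=0 and after 15 min at RT. Final mix 10 nM GPX1, 1 mM GSH, 0.5 mM CHP, 0.5 mM NADPH, 100 nM GR, 0.01% BSA, following 30 min enzyme–compound preincubation.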

[2] = target: Phospholipid hydroperoxide glutathione peroxidase GPX4 (Homo sapiens) (UniProt P36969); assay: Primary qHTS Assay for Inhibitors of Recombinant Selenoprotein Glutathione Peroxidase 4 (GPX4) (AID 1845192); also: nearly all actives have a fitted effect of over 65% in size; also: potency is read from the fitted curve at half-maximal effect
Method in brief: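 Steps: GPX4 plus compound, 30 min RT; add GR/GSH/NADPH master mix; start with cumene hydroperoxide; read 340/450 nm fluorescence at 0 and 15 min. Finals were 200 nM GPX4, 1 mM GSH, 0.5 mM CHP, 0.5 mM NADPH, 100 nM GR.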

[3] = qHTS profiling for inhibitors of Plasmodium falciparum proliferation (AID 504749); also: nearly all actives have a fitted effect of over 60% in size; also: potency is read from the fitted curve at half-maximal effect; conditions: P. falciparum in erythrocytes, SYBR Green DNA, 72 h; series mostly up to 28.7 µM
Method in brief: (§1)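 SYBR Green fluorescence (ex 485 nm, em 535 nm) reports parasite DNA after 72 h compound exposure of infected red cells at 0.3% parasitemia, 2.5% hematocrit; signal normalized to 0.29 uM artemisinin and vehicle wells.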

[4] = test system: 3D7; assay: as above; conditions: P. falciparum in erythrocytes, SYBR Green DNA, 72 h; series mostly up to 28.7 µM
Method in brief: as §1

[5] = test system: 7G8; assay: as above; conditions: P. falciparum in erythrocytes, SYBR Green DNA, 72 h; series mostly up to 28.7 µM
Method in brief: as §1

[6] = test system: AS120; assay: as above; conditions: P. falciparum in erythrocytes, SYBR Green DNA, 72 h; series mostly up to 28.7 µM
Method in brief: as §1

[7] = test system: AA1029; assay: as above; conditions: P. falciparum in erythrocytes, SYBR Green DNA, 72 h; series mostly up to 28.7 µM
Method in brief: as §1

[8] = test system: ATS189; assay: as above; conditions: P. falciparum in erythrocytes, SYBR Green DNA, 72 h; series mostly up to 28.7 µM
Method in brief: as §1

[9] = test system: ATS95; assay: as above; conditions: P. falciparum in erythrocytes, SYBR Green DNA, 72 h; series mostly up to 28.7 µM
Method in brief: as §1

[10] = target: Cytochrome P450 3A4 (Homo sapiens) (UniProt P08684); assay: qHTS for inhibitors of CYP3A4 against the NCATS DSHEA and TCM libraries (AID 1919971);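 also: % is scaled to controls: 0 for no effect and ±100 for the full control effect; inhibition lowers luminescence from luciferin made by CYP3A4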
Method in brief: (§2)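 Substances were tested against enzyme with a pro-luciferin substrate; minus-enzyme wells served as background. After NADPH-initiated oxidation (30-45 min, RT), light was generated with P450-Glo reagent.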

[11] = target: Cytochrome P450 2D6 (Homo sapiens) (UniProt P10635); assay: qHTS for inhibitors of CYP2D6 against the NCATS DSHEA and TCM libraries (AID 1919972); also: % is scaled to controls: 0 for no effect and ±100 for the full control effect
Method in brief: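 qHTS, concentration–response format with most substances from 19.5 nM. CYP2D6 + pro-luciferin substrate, 15 min with compound, then 1x NADPH regen, 30–45 min RT dark. Glo detection 30 min, luminescence. Quinidine control.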

[12] = target: Cytochrome P450 2C9 (Homo sapiens) (UniProt P11712); assay: qHTS for inhibitors of CYP2C9 against the NCATS DSHEA and TCM libraries (AID 1919973);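 also: luminogenic pro-luciferin CYP2C9 substrate turned into luciferin with NADPH regeneration; % is scaled to controls: 0 for no effect and ±100 for the full control effect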
Method in brief: as §2

[13] = KB-3-1 P-gp reporter qHTS against the NCATS DSHEA and TCM libraries (AID 1919975); also: 0% is about no effect
Method in brief: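 Cell viability qHTS: 500 KB-3-1 cells/well, substances in titration, ~72 h, 37C; luminescent CellTiter-Glo read.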

[14] = qHTS Counterscreen for compound interference against the NCATS DSHEA and TCM libraries (AID 1919978); conditions: firefly luciferase detection reagent interference, luminescence;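 also: compounds preincubated with 1 µM D-luciferin or buffer before detection reagent; % of control where 0% means no effect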
Method in brief: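 Interference check: test samples were incubated with D-luciferin (final 1 uM) or buffer only for 15 min, room temperature, in a qHTS titration up to 39.8 uM, then developed with detection reagent and read by luminescence.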

[15] = Dual reporter qHTS for agonist of Pregnane X Receptor (hPXR) against the NCATS DSHEA and TCM libraries: Fluorescence readout (AID 1920058); also: 0% is about no effect
Method in brief: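 Fluorescence read-out for cell viability: CellTiter-Fluor, 1 h at 37 °C, Ex/Em 405/540 nm. This followed ~24 h treatment of hPXR-Luc HepG2 cells with substances in agonist mode.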

[16] = target: Nuclear receptor subfamily 1 group I member 2 (Homo sapiens) (UniProt O75469); assay: Dual reporter qHTS for antagonist of Pregnane X Receptor (hPXR) against the NCATS DSHEA and TCM libraries: Luminescence Readout (AID 1920060); also: 0% is about no effect
Method in brief: (§3)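 Rifampicin-stimulated (2 uM final) hPXR-luciferase HepG2 cells were treated for 24 h with DSNP/TCM substances. Viability came from CellTiter-Fluor fluorescence, reporter activity from ONE-Glo luminescence.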

[17] = Dual reporter qHTS for antagonist of Pregnane X Receptor (hPXR) against the NCATS DSHEA and TCM libraries: Fluorescence Readout (AID 1920061); also: 0% is about no effect
Method in brief: as §3

[18] = target: Cytochrome P450 2C19 (Homo sapiens) (UniProt P33261); assay: qHTS for inhibitors of CYP2C19 against the NCATS DSHEA and TCM libraries (AID 1919974);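 also: luminescence from luciferin released by CYP2C19 oxidation of a pro-luciferin substrate; % is scaled to controls: 0 for no effect and ±100 for the full control effect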
Method in brief: as §2

[19] = target: Cytochrome P450 1A2 (Homo sapiens) (UniProt P05177); assay: qHTS for inhibitors of CYPIA2 against the NCATS DSHEA and TCM libraries (AID 1919976); also: % is scaled to controls: 0 for no effect and ±100 for the full control effect
Method in brief: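 Luminescence read-out: pro-luciferin converted to D-luciferin by CYP1A2, detected with P450-Glo reagent after 30 min RT. Enzyme plus substrate got compounds for 15 min RT; NADPH regeneration solution (final 1x) started a 30-45 min reaction, light-protected.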

[20] = target: Nuclear receptor subfamily 1 group I member 2 (Homo sapiens) (UniProt O75469); assay: Dual reporter qHTS for agonist of Pregnane X Receptor (hPXR) against the NCATS DSHEA and TCM libraries: Luminescence readout (AID 1920059); also: 0% is about no effect
Method in brief: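 hPXR-Luc HepG2 cells, 2000/well in 5% charcoal-stripped FBS medium, attached 5 h, then exposed 24 h at 37C to compounds. Viability by CellTiter-Fluor, then luciferase luminescence with ONE-Glo.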

Sequence of Phospholipid hydroperoxide glutathione peroxidase GPX4 (Homo sapiens) (P36969 whole entry, looked up): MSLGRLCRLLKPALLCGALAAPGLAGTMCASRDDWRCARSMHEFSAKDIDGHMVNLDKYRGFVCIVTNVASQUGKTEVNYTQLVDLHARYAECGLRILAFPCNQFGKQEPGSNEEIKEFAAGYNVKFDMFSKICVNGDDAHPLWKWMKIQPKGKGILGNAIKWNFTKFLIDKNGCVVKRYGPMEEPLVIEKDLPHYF
Sequence of Nuclear receptor subfamily 1 group I member 2 (Homo sapiens) (O75469 whole entry, looked up): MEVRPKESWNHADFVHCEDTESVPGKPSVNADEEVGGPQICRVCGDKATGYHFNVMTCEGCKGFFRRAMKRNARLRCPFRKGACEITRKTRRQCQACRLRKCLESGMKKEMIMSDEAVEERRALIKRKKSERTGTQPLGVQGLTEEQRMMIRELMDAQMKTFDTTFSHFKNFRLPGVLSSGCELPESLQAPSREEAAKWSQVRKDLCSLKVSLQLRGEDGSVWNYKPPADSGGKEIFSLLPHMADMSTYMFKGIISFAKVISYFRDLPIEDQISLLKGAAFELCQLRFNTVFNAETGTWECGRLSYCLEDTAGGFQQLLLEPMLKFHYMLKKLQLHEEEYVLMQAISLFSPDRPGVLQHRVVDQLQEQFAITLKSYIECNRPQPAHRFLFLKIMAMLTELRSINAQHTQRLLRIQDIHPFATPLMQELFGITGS
Sequence of Glutathione peroxidase 1 (Homo sapiens) (P07203 whole entry, looked up): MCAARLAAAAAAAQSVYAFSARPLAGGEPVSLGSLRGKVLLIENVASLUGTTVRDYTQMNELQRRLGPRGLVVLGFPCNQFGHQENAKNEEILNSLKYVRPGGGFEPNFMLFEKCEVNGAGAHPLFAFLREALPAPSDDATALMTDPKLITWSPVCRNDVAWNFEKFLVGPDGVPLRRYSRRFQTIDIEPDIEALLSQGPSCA
Sequence of Cytochrome P450 2C9 (Homo sapiens) (P11712 whole entry, looked up): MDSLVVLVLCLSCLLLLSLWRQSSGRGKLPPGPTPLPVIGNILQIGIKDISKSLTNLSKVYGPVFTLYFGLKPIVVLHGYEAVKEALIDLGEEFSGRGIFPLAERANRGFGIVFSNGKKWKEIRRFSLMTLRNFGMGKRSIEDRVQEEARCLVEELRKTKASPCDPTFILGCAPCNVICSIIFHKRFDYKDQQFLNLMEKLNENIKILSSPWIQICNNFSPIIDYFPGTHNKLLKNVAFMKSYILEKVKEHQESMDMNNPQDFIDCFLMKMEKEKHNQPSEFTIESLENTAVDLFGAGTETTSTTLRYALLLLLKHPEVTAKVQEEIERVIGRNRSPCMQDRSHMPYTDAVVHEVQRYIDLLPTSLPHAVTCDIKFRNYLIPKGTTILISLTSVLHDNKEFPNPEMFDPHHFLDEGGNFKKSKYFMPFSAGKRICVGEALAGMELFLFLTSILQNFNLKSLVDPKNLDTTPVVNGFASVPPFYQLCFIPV
Sequence of Cytochrome P450 2D6 (Homo sapiens) (P10635 whole entry, looked up): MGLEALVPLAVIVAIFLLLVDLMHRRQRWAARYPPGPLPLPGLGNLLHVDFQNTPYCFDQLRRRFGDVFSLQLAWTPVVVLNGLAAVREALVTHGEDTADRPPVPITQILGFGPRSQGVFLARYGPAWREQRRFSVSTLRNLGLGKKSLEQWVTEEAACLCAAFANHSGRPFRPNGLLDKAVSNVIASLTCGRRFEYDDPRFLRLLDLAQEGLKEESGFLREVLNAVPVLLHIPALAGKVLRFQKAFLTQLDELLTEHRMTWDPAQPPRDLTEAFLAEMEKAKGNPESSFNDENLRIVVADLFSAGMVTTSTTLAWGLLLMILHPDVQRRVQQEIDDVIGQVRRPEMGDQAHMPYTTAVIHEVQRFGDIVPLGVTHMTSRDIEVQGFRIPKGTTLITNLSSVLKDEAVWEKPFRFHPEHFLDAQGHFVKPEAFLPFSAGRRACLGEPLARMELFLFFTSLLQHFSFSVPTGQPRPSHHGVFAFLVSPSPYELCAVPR
Sequence of Cytochrome P450 3A4 (Homo sapiens) (P08684 whole entry, looked up): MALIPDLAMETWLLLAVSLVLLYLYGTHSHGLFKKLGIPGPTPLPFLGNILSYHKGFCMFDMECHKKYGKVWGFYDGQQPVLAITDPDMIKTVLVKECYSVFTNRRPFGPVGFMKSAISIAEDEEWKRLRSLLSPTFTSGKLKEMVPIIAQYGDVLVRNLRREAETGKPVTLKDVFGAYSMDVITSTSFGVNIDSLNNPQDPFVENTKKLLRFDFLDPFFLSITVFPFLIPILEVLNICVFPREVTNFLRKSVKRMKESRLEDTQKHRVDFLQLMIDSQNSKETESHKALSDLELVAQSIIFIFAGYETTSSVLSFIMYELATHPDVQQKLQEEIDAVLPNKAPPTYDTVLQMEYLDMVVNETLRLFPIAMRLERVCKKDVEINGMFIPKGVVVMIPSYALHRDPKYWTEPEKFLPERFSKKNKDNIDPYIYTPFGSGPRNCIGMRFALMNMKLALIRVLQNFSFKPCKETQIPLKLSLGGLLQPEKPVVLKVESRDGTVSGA
Sequence of Cytochrome P450 2C19 (Homo sapiens) (P33261 whole entry, looked up): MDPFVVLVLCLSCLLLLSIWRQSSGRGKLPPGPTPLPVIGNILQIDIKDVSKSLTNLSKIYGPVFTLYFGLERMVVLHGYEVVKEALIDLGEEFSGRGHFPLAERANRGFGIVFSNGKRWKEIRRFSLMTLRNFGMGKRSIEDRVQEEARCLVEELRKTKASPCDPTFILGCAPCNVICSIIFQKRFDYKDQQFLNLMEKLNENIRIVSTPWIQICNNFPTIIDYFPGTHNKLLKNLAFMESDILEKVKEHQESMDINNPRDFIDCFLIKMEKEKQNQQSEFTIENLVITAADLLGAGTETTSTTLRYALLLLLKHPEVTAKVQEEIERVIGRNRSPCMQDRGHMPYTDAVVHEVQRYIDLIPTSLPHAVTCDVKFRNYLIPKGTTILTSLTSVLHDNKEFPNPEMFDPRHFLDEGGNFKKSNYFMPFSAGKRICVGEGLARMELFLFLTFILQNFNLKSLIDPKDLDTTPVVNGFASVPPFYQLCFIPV
Sequence of Cytochrome P450 1A2 (Homo sapiens) (P05177 whole entry, looked up): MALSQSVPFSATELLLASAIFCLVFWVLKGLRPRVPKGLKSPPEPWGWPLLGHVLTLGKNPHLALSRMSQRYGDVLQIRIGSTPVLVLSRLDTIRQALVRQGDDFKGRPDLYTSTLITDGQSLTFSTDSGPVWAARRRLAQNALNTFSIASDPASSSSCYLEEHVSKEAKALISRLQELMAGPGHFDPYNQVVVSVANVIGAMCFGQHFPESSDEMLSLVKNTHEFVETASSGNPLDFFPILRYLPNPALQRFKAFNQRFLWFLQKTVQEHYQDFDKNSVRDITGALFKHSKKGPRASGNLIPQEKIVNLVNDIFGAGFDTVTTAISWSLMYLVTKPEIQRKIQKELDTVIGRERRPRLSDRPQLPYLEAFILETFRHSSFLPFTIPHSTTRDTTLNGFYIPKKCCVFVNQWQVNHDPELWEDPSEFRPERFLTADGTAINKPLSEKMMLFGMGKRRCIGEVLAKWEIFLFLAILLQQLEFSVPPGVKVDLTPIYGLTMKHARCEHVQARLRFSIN

O=C(c1ccc2c(c1)OCCO2)N1CCCCC1
inactive: Potency [1] | Potency [2]

CCCCCCC(=O)OC1CC(C)(C)NC(C)(C)C1
inactive: Potency [2]

CN1C2CCC1CC(OC(c1ccccc1)c1ccccc1)C2 (stereo not drawn)
active: Potency [5] 4.47 µM
inactive: Potency [1] | Potency [2] | outcome [3] | Potency [4] | outcome [6]

CC(O)C(O)[C@H]1CNc2nc(N)[nH]c(=O)c2N1 (stereo partly drawn)
inactive: Potency [1] | Potency [2] | outcome [3] | Potency [4] | outcome [7] | outcome [6] | Potency [8] | outcome [9]

O=C(O)/C=C/c1ccc(O)c(O)c1
inactive: Potency [1] | Potency [2] | outcome [10] | outcome [11] | outcome [12] | outcome [13] | max response [14] -3.07% | outcome [15] | outcome [16] | outcome [17]

O=c1cc(-c2ccccc2F)[nH]c2cc3c(cc12)OCO3
inactive: Potency [1] | Potency [2]

CCCCCCCCCCCCCCC[C@H](O)[C@H](N)CO
inactive: Potency [1] | Potency [2] | outcome [3] | Potency [4] | outcome [7] | outcome [6] | Potency [8] | outcome [9]

NC1CONC1=O (stereo not drawn)
inactive: Potency [1] | Potency [2]

N[C@@H](Cc1ccc(F)cc1)C(=O)O
inactive: Potency [1] | Potency [2]

NCC(O)(CS(=O)(=O)O)c1ccc(Cl)cc1 (stereo not drawn)
inactive: Potency [1] | Potency [2]

C=C1C[C@@]23CC[C@H]4[C@@](C)(CCC[C@@]4(C)C(=O)O)[C@@H]2CC[C@]1(O)C3
inactive: Potency [1] | Potency [2]

[Li+]
inactive: Potency [1] | Potency [2]

O=C(O)CCC/C=C\C[C@@H]1[C@@H](/C=C/[C@H](O)C2Cc3ccccc3C2)[C@@H](F)C[C@@H]1O
inactive: Potency [1] | Potency [2]

c1ccc2c(c1)CCC[C@H]2Nc1nc2ccccc2[nH]1
inactive: Potency [1] | Potency [2]

c1ccc(C2CN3CCSC3=N2)cc1 (stereo not drawn)
active: Potency [4] 11.2 µM | Potency [5] 0.794 µM | Potency [8] 5.01 µM
inactive: Potency [1] | Potency [2]

CCCn1c(=O)c2[nH]c(-c3ccc(S(=O)(=O)O)cc3)nc2n(CCC)c1=O
active: Potency [2] 11.2 µM

Cc1ccc2c(c1)C(N1CCN(C)CC1)=Nc1cccnc1N2
inactive: Potency [1] | Potency [2]

O=c1[nH]c(=O)c2nc3ccccc3nc2[nH]1
inactive: Potency [1] | Potency [2]

CC(=O)/C(C)=N/O
inactive: Potency [1] | Potency [2]

Cc1nc(N=Nc2cc(S(=O)(=O)O)c3cc([N+](=O)[O-])cc(S(=O)(=O)O)c3c2)c(COP(=O)(O)O)c(C=O)c1O
inactive: Potency [1] | Potency [2]

CC(C)(C)c1cc(/C=C(\C#N)C(N)=S)cc(C(C)(C)C)c1O
inactive: Potency [1] | Potency [2]

CCCCCCCCCCCCCCCCCCOC[C@H](COP(=O)([O-])OCC[N+](C)(C)C)OC
inactive: Potency [1] | Potency [2] | outcome [3] | Potency [4] | Potency [5] | outcome [7] | outcome [6] | Potency [8] | outcome [9]

C=CCNc1ncnc2ccc(Br)cc12
inactive: Potency [1] | Potency [2]

Nc1ncnc2c1c(-c1ccc(Oc3ccccc3)cc1)cn2C1CCCC1
inactive: Potency [1] | Potency [2]

C=C1C[C@@]23CC[C@H]4[C@@](C)(CCC[C@@]4(C)C(=O)OC4OC(CO)C(O)C(O)C4O)[C@@H]2CC[C@]1(OC1OC(CO)C(O)C(O)C1OC1OC(CO)C(O)C(O)C1O)C3 (stereo partly drawn)
inactive: Potency [1] | Potency [2] | outcome [10] | outcome [11] | outcome [12] | outcome [18] | outcome [13] | outcome [19] | max response [14] 4.65% | outcome [15] | outcome [20] | outcome [16] | outcome [17]
